Reference: PubChem BioAssay AID1259313 (Sanford-Burnham Center for Chemical Genomics, 2017)
The campaign covered roughly 340,000 compounds. About 8,500 (2.5%) were called active.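 Rule for the calls: active = melting temperature shift of at least 10% of the positive control shift, at one fixed dose; inactive = the rest.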 For the sample, actives were picked, then their nearest neighbours and some compounds at random.

system: Glutamate receptor ionotropic, NMDA 3A (GRIN3A) ligand-binding domain; assay: NR3A LBD thermal stabilization by compounds – biophysical, differential scanning fluorimetry, uHTS, primary screen (AID 1259313); details: at 25 µM, active compounds read high, 0% = protein alone, 100% = glycine-bound protein

SMILES | Tm shift relative to glycine control
COc1ccc(C(=O)Oc2cc(/C=N/NS(=O)(=O)c3ccc(C)cc3)ccc2OC)cc1 | 14.3% (active)
c1ccc(COc2ccccc2CNCc2cccnc2)cc1 | -0.7% (inactive)
COc1ccc2oc(C(=O)NCc3ccco3)c(C)c2c1 | 0.95% (inactive)
CCCCN(CC)C(=S)Nc1ccc2nc3n(c(=O)c2c1)CCCCC3 | 11% (active)
CC(C)c1c(C(=O)N/N=C/c2ccccc2C(=O)O)nnn1-c1nonc1N | -7.76% (inactive)
Cc1ccc(-n2c(Cc3cccs3)nnc2SCC(=O)OC(C)C)cc1 | -1.71% (inactive)
CC(=O)c1ccc(N2CCN(S(=O)(=O)c3ccc4c(c3)CC(=O)N4C)CC2)cc1 | 4.97% (inactive)
O=[N+]([O-])c1ccc(COc2ccccc2CN2CCOCC2)cc1 | -1.9% (inactive)
Cc1ccc(CN2CCC(N3CCC(C(=O)NCC4CCCO4)CC3)CC2)o1 (stereo not drawn) | 0.34% (inactive)
NS(=O)(=O)c1ccc(NC(=S)N2CCCC2)cc1 | -6.36% (inactive)
CCOc1cc(NS(=O)(=O)c2ccc(OC)cc2)c(OCC)cc1NC(C)=O | 1.23% (inactive)
C/C(=C/C(=O)N1CCN(C)CC1)C(=O)O | -0.35% (inactive)
CN(C(=O)c1cccc(NC(=O)Cc2ccc(NC(=O)C3CCCN(C(=O)C4CC4)C3)cc2)c1)C1CC1 (stereo not drawn) | 1.17% (inactive)
O=C(Nc1ccc(Cl)c(Cl)c1)N1CC=C(c2ccccc2)CC1 | 12.9% (active)
CC(=O)NCc1ccc(-c2csc(NC(=O)CCCc3nc4ccccc4c(=O)[nH]3)n2)cc1 | -1.27% (inactive)
COc1ccc(OC)c(C2C3=C(N=c4s/c(=C\c5cccc(O)c5)c(=O)n42)c2ccccc2CC3)c1 (stereo not drawn) | 17.9% (active)
CN(C)Cc1c(O)ccc2occ(C(O)c3ccccc3)c12 (stereo not drawn) | -0.8% (inactive)
O=C(NNC(=O)c1ccc2ccccc2c1)c1ccc(Cl)cc1 | -1.56% (inactive)
COc1ccc(C(=O)Nc2cccc(NC(=O)c3ccc(OC)cc3OC)n2)c(OC)c1 | 3.62% (inactive)
O=C(O)CC1(CC(=O)Nc2cccc(C(F)(F)F)c2)CCCC1 | -1.43% (inactive)
Cc1ccc(C(=O)NNC(=O)c2ccc3c(c2)OCCO3)cc1 | 1.65% (inactive)
CCCC(=O)Nc1cccc(NC(=S)NC(=O)C(C)Oc2ccc(Cl)cc2Cl)c1 (stereo not drawn) | 16% (active)
Cc1ccc(N2C(=O)CN=C2Nc2nc(C)cc(C)n2)cc1 | -1.23% (inactive)
COc1ccc(CCNC(=O)Cc2ccc(C)cc2)cc1OC | -3.8% (inactive)
CCN(C(=O)COC(=O)c1ccc(COc2ccc3c(C)cc(=O)oc3c2)cc1)C1CCS(=O)(=O)C1 (stereo not drawn) | 2.72% (inactive)
NC(=O)c1ccc(NC(=O)COC(=O)c2c3c(nc4ccccc24)/C(=C\c2ccc4c(c2)OCO4)CCC3)cc1 | 31.8% (active)
CCC1CCCCN1C(=S)Nc1ccc(S(=O)(=O)Nc2ncccn2)cc1 (stereo not drawn) | -1.92% (inactive)
O=C1CC(c2c(F)cccc2Cl)C(n2cncn2)C(O)=C1C1NCCc2ccccc21 (stereo not drawn) | -0.39% (inactive)
